Assay results published in PubChem BioAssay (NCI).
Compounds without any hit were thinned out: in the full panel of roughly 79,000, 15% have a hit. The source made the active and inactive calls. Cut-off read from the data, not from the text of the source: active = growth inhibition above about 70%; inactive = the rest.

How the values were obtained:
[1] = NCI Yeast Anticancer Drug Screen. Data for the rad52 strain (AID 147);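 note: 0% = growth of vehicle-treated control cultures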; details: S. cerevisiae rad52 mutant growth inhibition, stronger effect = higher value
Outline: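 Inhibition of yeast growth, referenced to vehicle controls, was the measured output for a strain with defective DNA damage repair.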

[2] = NCI Yeast Anticancer Drug Screen. Data for the wt1 strain (AID 149);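 note: 0% = growth of vehicle-treated wt1 cultures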; details: S. cerevisiae wt1 strain (SPY 50644) growth inhibition, stronger effect = higher value
Outline: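 wt1 yeast, compound-treated; % growth inhibition vs vehicle control.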

[3] = NCI Yeast Anticancer Drug Screen. Data for the rad50EPP+ strain (AID 151);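 note: 0% = growth of vehicle-treated control cultures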; details: S. cerevisiae rad50 mutant strain, stronger effect = higher value
Outline: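 Genetically defined yeast (rad50EPP+, DNA damage repair alteration) is grown with compound, and inhibition of growth is expressed relative to vehicle-treated controls.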

[4] = NCI Yeast Anticancer Drug Screen. Data for the mgt1 strain (AID 153); details: S. cerevisiae mgt1 mutant growth inhibition, stronger effect = higher value
Outline: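 In the mgt1 strain, test compounds were added and growth inhibition was determined relative to vehicle-treated controls.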

[5] = NCI Yeast Anticancer Drug Screen. Data for the mec2-1 strain (AID 157); details: S. cerevisiae mec2-1 strain, stronger effect = higher value
Outline: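 Each compound was tested on mec2-1 yeast, a strain altered in DNA damage repair or cell cycle control. Growth inhibition is reported relative to vehicle.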

[6] = NCI Yeast Anticancer Drug Screen. Data for the rad14 strain (AID 159);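 note: 0% = growth of vehicle-treated control cultures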; details: S. cerevisiae rad14 strain growth inhibition, stronger effect = higher value
Outline: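 Test compounds were applied to a repair-deficient yeast strain. Its growth was then compared with that of cultures given vehicle alone, and inhibition was expressed relative to those controls.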

[7] = NCI Yeast Anticancer Drug Screen. Data for the sgs1 mgt1 strain (AID 161);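 note: 0% = growth of cultures given vehicle only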; details: S. cerevisiae sgs1 mgt1 strain, stronger effect = higher value
Outline: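 Mutant yeast exposed to compound; growth scored against vehicle-only wells.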

[8] = NCI Yeast Anticancer Drug Screen. Data for the CLN2oe strain (AID 163);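 note: 0% = growth of vehicle-only control cultures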; details: S. cerevisiae CLN2oe strain, stronger effect = higher value
Outline: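 First, the altered yeast strain was treated with each compound; second, its growth was measured; finally, inhibition was derived by comparison with vehicle controls.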

[9] = NCI Yeast Anticancer Drug Screen. Data for the cln2 rad14 strain (AID 165);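 note: 0% = growth equal to vehicle treated cultures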; details: S. cerevisiae cln2 rad14 strain, stronger effect = higher value
Outline: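 Test compounds were added to cln2 rad14 yeast cultures; inhibition of growth was then determined by comparison with vehicle treatment.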

[10] = NCI Yeast Anticancer Drug Screen. Data for the bub3 strain (AID 167); details: S. cerevisiae bub3 mutant strain, stronger effect = higher value
Outline: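 Yeast carrying a defined mutation is treated with each compound, and growth is compared with that of vehicle-exposed cells to give inhibition.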

[11] = NCI Yeast Anticancer Drug Screen. Data for the wt2 strain (AID 169);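 note: 0% = growth of vehicle-treated yeast cultures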; details: S. cerevisiae wt2 strain growth inhibition, stronger effect = higher value
Outline: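 The panel's yeast strains carry defined changes in DNA repair or cell cycle genes. Each strain is grown with compound, and growth loss is scored relative to vehicle.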

[12] = NCI Yeast Anticancer Drug Screen. Data for the mlh1 strain (AID 171);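 note: 0% = growth of vehicle-treated control cultures of the same strain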; details: S. cerevisiae mlh1 strain growth inhibition, stronger effect = higher value
Outline: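 Inhibition values reflect reduced yeast growth in the presence of compound, referenced to vehicle controls, using a strain chosen for its alteration in DNA repair or cell cycle control.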

[13] = NCI Yeast Anticancer Drug Screen. Data for the sgs1 strain (AID 173);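 note: 0% = growth of vehicle-only control cultures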; details: S. cerevisiae sgs1 mutant, stronger effect = higher value
Outline: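 Vehicle-treated cultures served as reference for growth inhibition of a yeast strain altered in DNA damage repair or cell cycle control after compound exposure.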

[14] = NCI Yeast Anticancer Drug Screen. Data for the mlh1 rad18 strain (AID 175); details: S. cerevisiae mlh1 rad18 strain growth inhibition, stronger effect = higher value
Outline: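 Inhibition values reflect reduced growth of mutant yeast versus vehicle-treated controls following compound exposure; the mutations affect DNA damage repair.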

[15] = NCI Yeast Anticancer Drug Screen. Data for the rad18 strain (AID 177); details: S. cerevisiae rad18 mutant growth inhibition, stronger effect = higher value
Outline: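 Steps: expose repair-mutant yeast to compound; measure growth; express as inhibition relative to vehicle control.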

[16] = at 5.0 µM (retest, dose inferred, filed as 0.5)
[17] = at 50.0 µM (retest, dose inferred, filed as 5.0)

Measured: growth inhibition

FC(F)(F)c1cc(NC(=S)N2c3ccccc3-n3cccc3C2c2cccnc2)cc(C(F)(F)F)c1 (stereo not given)
active: [14]; at 50.0 µM 70.7%
inactive: [1]; at 1.2 µM -3% | [1]; at 3.7 µM -5% | [1]; at 11.0 µM -9% | [1]; at 33.0 µM -3% | [1]; at 100.0 µM -4% | [2]; at 1.2 µM 2% | [2]; at 3.7 µM -5% | [2]; at 11.0 µM -4% | [2]; at 33.0 µM -6% | [2]; at 100.0 µM -9% | [3]; at 1.2 µM 1% | [3]; at 3.7 µM 6% | [3]; at 11.0 µM 18% | [3]; at 33.0 µM 42% | [3]; at 100.0 µM 57% | [4]; at 1.2 µM -10% | [4]; at 3.7 µM -5% | [4]; at 11.0 µM -17% | [4]; at 33.0 µM -36% | [4]; at 100.0 µM -17% | [5]; at 1.2 µM -5% | [5]; at 3.7 µM -4% | [5]; [16] -6% | [5]; at 11.0 µM -2% | [5]; at 33.0 µM -1% | [5]; [17] 51% | [5]; at 50.0 µM 47.1% | [5]; at 100.0 µM -1% | [6]; at 1.2 µM 2% | [6]; at 3.7 µM 0% | [6]; at 11.0 µM -1% | [6]; at 33.0 µM -3% | [6]; at 100.0 µM -5% | [7]; [16] -3% | [7]; [17] 69% | [7]; at 50.0 µM 44.5% | [8]; at 1.2 µM -3% | [8]; at 3.7 µM -2% | [8]; at 11.0 µM 2% | [8]; at 33.0 µM -1% | [8]; at 100.0 µM -5% | [9]; [16] -10% | [9]; [17] 21% | [9]; at 50.0 µM 43.6% | [10]; at 1.2 µM -1% | [10]; at 3.7 µM -5% | [10]; [16] -3% | [10]; at 11.0 µM -5% | [10]; at 33.0 µM -4% | [10]; [17] 45% | [10]; at 50.0 µM 26.4% | [10]; at 100.0 µM -9% | [11]; at 1.2 µM -2% | [11]; at 3.7 µM -3% | [11]; at 11.0 µM -2% | [11]; at 33.0 µM -1% | [11]; at 100.0 µM 2% | [12]; at 1.2 µM -2% | [12]; at 3.7 µM -1% | [12]; at 11.0 µM -4% | [12]; at 33.0 µM -4% | [12]; at 100.0 µM 6% | [13]; at 1.2 µM -8% | [13]; at 3.7 µM -3% | [13]; at 11.0 µM -2% | [13]; at 33.0 µM -2% | [13]; at 100.0 µM 1% | [14]; [16] -7% | [14]; [17] 69%

C[S+](C)C1(c2ccccc2)C(=O)c2ccccc2C1=O
active: [1]; at 100.0 µM 73% | [3]; at 100.0 µM 72%
inactive: [1]; at 1.2 µM 8% | [1]; at 3.7 µM 11% | [1]; at 11.0 µM 20% | [1]; at 33.0 µM 35% | [2]; at 1.2 µM 1% | [2]; at 3.7 µM 2% | [2]; at 11.0 µM 1% | [2]; at 33.0 µM 3% | [2]; at 100.0 µM 12% | [3]; at 1.2 µM 1% | [3]; at 3.7 µM 3% | [3]; at 11.0 µM 9% | [3]; at 33.0 µM 36% | [4]; at 1.2 µM 2% | [4]; at 3.7 µM 1% | [4]; at 11.0 µM 4% | [4]; at 33.0 µM 3% | [4]; at 100.0 µM 36% | [5]; at 1.2 µM 3% | [5]; at 3.7 µM 0% | [5]; [16] -9% | [5]; at 11.0 µM 0% | [5]; at 33.0 µM 11% | [5]; [17] 1% | [5]; at 50.0 µM -11.7% | [5]; at 100.0 µM 30% | [6]; at 1.2 µM 1% | [6]; at 3.7 µM 0% | [6]; at 11.0 µM 2% | [6]; at 33.0 µM 6% | [6]; at 100.0 µM 22% | [7]; [16] 6% | [7]; [17] 6% | [7]; at 50.0 µM 1.35% | [8]; at 1.2 µM 1% | [8]; at 3.7 µM 2% | [8]; at 11.0 µM 8% | [8]; at 33.0 µM 13% | [8]; at 100.0 µM 26% | [9]; [16] 6% | [9]; [17] 10% | [9]; at 50.0 µM 9.8% | [10]; at 1.2 µM 1% | [10]; at 3.7 µM 2% | [10]; [16] -7% | [10]; at 11.0 µM 2% | [10]; at 33.0 µM 8% | [10]; [17] 10% | [10]; at 50.0 µM 35.9% | [10]; at 100.0 µM 30% | [11]; at 1.2 µM 2% | [11]; at 3.7 µM -1% | [11]; at 11.0 µM 0% | [11]; at 33.0 µM 6% | [11]; at 100.0 µM 32% | [13]; at 1.2 µM -1% | [13]; at 3.7 µM -2% | [13]; at 11.0 µM -1% | [13]; at 33.0 µM 16% | [13]; at 100.0 µM 52% | [14]; [16] 10% | [14]; [17] 10% | [14]; at 50.0 µM 27.9% | [15]; at 1.2 µM 5% | [15]; at 3.7 µM 9% | [15]; at 11.0 µM 16% | [15]; at 33.0 µM 36% | [15]; at 100.0 µM 54%
